The entries come from a sample that favours hits as a whole.
Pf Dd2 growth – inhibitors of Plasmodium falciparum Dd2 growth; P. falciparum Dd2 growth, SYBR Green, 72 h; Potency, µM (highest dose often 28.9 µM), for the others: at the top dose activity, negative = inhibition, usual class: inhibitors; hit rate 4.3% among 120,000; AID 1347417; active = well fitted inhibition curve with a large enough effect;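 also: plate controls were DMSO vehicle for no effect and reference drug for full effect; nearly all actives have a fitted effect of over 65% in size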
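Infected erythrocytes (Dd2, 0.3% parasitemia, 2.5% hematocrit final) are added to compound in RPMI-1640/Albumax II medium, grown 72 h at 37C in low oxygen, then lysed with saponin/Triton-X containing SYBR Green and read by fluorescence.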
Starred values were filed as active, the others as inactive; i = inactive; [ ] = remark or other dose. Potency is read from the fitted curve at half-maximal effect.

SMILES	Pf Dd2 growth
Cc1cc(C)c(CNC(=O)c2nc(-c3ccccc3)cc3c2ccn3C(C)C)c(=O)[nH]1	i
CCC1CCCCN1C(=O)CSc1nc(-c2ccc(OC)c(OC)c2)cc(C(F)(F)F)n1 (stereo not given)	i
COc1cccc(CN2CCOC3CCN(Cc4cccc(Cl)c4)CC3C2=O)c1 (stereo not given)	i
Cc1noc(-c2nc(-c3ccc(Cl)cc3)no2)n1	-17%
CN(Cc1nc2ccc(Cl)cc2[nH]1)C(=O)c1ccc2cccc(F)c2n1	-27%
CN(C)C(=O)c1cc(-c2ccc(Cl)cc2Cl)nc2c1cnn2C	i
Cc1ncc(CO)c2c1Oc1nc(-c3ccc(F)cc3)nc(SCc3ccc(F)cc3Cl)c1C2	64%[0.594 µM]
CC(=O)N1CCC(N2CCOC[C@H]2c2ncc(-c3ccc(S(C)(=O)=O)cc3)[nH]2)CC1	16%[44.1 µM]
Cc1ccc(CNC(=O)c2cc3c(N(C)Cc4ccccc4)nc(C)cn3n2)cc1	i
Cn1nccc1C(=O)N[C@@H]1CN(Cc2ccccc2)C[C@H]1CO	13µM*
O=C(O)C[C@@H]1CCN(Cc2c[nH]c3ccccc23)C[C@@H]1CCN1C[C@@H]2C[C@H](C1)c1cccc(=O)n1C2	i
O=C(c1ccc(Cl)cc1)N1CCn2c(nn(-c3ccc(C(F)(F)F)cc3)c2=O)C1	6%
O=C(NC[C@H]1OC[C@@H](NCc2ccccn2)[C@@H]1O)N1CCOCC1	i
Cc1ccc(C)c(N2CCN(S(=O)(=O)c3cc(Br)cc4c3N(C(=O)C3CC3)CC4)CC2)c1	49%
CC1(C(=O)NCCCN2CCc3ccccc3C2)CCCCC(=O)N1 (stereo not given)	-13%
COc1ccc(-c2nc3c(c(=O)[nH]2)CCN(C(=O)c2ccccc2)C3)cc1	i
Cc1nnc(N2CCC(C(=O)N3CCCCC3)CC2)c2nn(-c3ccc(Cl)cc3)c(C)c12	10µM*
Clc1ccc(CN2CCc3nc(N4CCN(c5ccccn5)CC4)ncc3C2)cc1	-5%
COc1ccc(-c2cnc3n[nH]c(-c4sccc4C)c3n2)cc1OC	-15%[44.1 µM]
CC1=C[C@@H](CNC2CCOCC2)[C@H](C(C)C)C[C@H]1Cc1nc2ccc(Cl)cc2[nH]1	7.1µM*
Cc1cc(C(=O)N2CCCC3(COc4ccccc4S(=O)(=O)N3)C2)no1 (stereo not given)	2%
Cc1ccccc1Cn1c2ccccc2c2cnn(CC(=O)NCc3cccc(Cl)c3)c(=O)c21	-5%
CCN1c2cc(C(=O)NCc3cc(F)ccc3F)ccc2C(=O)N2CCCCC21 (stereo not given)	4µM*
COCc1nncn1C1CCN(S(=O)(=O)c2ccc(Cl)c(C)c2)CC1	-13%
Cc1cccc(CN2C(=O)c3ccccc3S(=O)(=O)c3ccc(C(=O)OCC4CCCO4)cc32)c1 (stereo not given)	11%
SMILES	Pf Dd2 growth
COC(=O)CN1C(=O)[C@@H]2C[C@@H](O)CN2C2(CN(Cc3cccs3)C2)C1=O	-14%[44.1 µM]
CCc1cnc(N2CCC(Oc3cnc4c(ccn4CCN[S+](C)(=O)[O-])c3)CC2)nc1	-1%
Cc1ccc(C)c(N2CCN(C(=O)CN3CCSc4ccccc43)CC2)c1	7%
COc1ccc(-c2noc(CSc3nnc(-c4ccncc4)n3-c3ccccc3)n2)cc1	-7%
COc1ccc([N+](=O)[O-])cc1NC(c1nnc(-c2ccccc2)o1)c1ccccc1F (stereo not given)	13µM*
COc1ccccc1CNC(=O)c1ccc2c(c1)C(O)CCCCCN2C (stereo not given)	i
COc1ccc2nc([C@H]3CCN(C4CCN(C(C)=O)CC4)C3)[nH]c2c1	i
COCCN1C(=O)c2ccccc2C(C(=O)Nc2nc(C)c(C)s2)C12CCCCC2 (stereo not given)	3.5µM*
Cc1sc2cc(C(=O)N3CCCCC3)[nH]c2c1CN1CCCCC1	-26%
COCCN1C(=O)c2ccccc2C(C(=O)NCCC2=CCCCC2)C12CCCC2 (stereo not given)	-14%
Cc1ccc(C)c(N2CCN(C(=O)CCNS(=O)(=O)c3ccc4c(c3)CCN4C(=O)C3CC3)CC2)c1	-1%
O=[S+]1([O-])NC2(CCN(Cc3ccc(C(F)(F)F)cc3)CC2)CNc2ccccc21	11µM*
CCOc1ccccc1CN1CCC2(CCN(C(=O)Cc3ccc(F)cc3)CC2)Oc2ccccc21	8.9µM*
COc1ccccc1-c1cc2c(nc1OC)nc(CC1CC1)n2C	13µM*
Cc1ccc(N2C(=O)N(CC(=O)C(C)(C)C)c3ccccc3S2(=O)=O)cc1C	-11%
Cc1ccccc1COC1CN(C(=O)C2CC(=O)N(C(C)(C)C)C2)C1 (stereo not given)	-2%
O=C(CCc1ccccc1)N1CCC2(CC1)NC(=O)N(c1ccccc1)N2	-15%
CC(C)C(=O)N1Cc2ccccc2CC2(CCCN2C)C1 (stereo not given)	10µM*
O=C(CCc1conc1-c1ccccc1)N1CCN(c2ccccc2Cl)CC1	i
CC1(C(=O)N2CCN(c3ncccn3)CC2)CCOCC1	1%
C[C@H]1[C@@H]2[C@H]3OC(=O)[C@@H](C)[C@@H]3CC[C@@]2(C)CC[C@@H]1NC(=O)CC(C)(C)C	1.3µM*
COc1ccc(CN2CCC3(CC(C)=NO3)C2)cc1 (stereo not given)	-12%[44.1 µM]
COc1ccc(Nc2ccc3nnc(-c4ccccn4)n3n2)cc1	i
COc1ccccc1Nc1c2c(nc3ccc(NC(=O)c4ccc(N(C)C)cc4)cc13)CCCC2	5.6µM*
CCc1cccc2c(C(CC(=O)NC(C)CC)c3ccc(OC)c(OC)c3)c[nH]c12 (stereo not given)	-4%
SMILES	Pf Dd2 growth
Cc1ccc(/C=C/c2onc(C)c2S(=O)(=O)N2CCC(C(=O)N3CCN(c4cccc(C)c4)C(C)C3)CC2)cc1 (stereo not given)	i
COc1ccc(-n2nc(C(=O)NCc3ccc(F)cc3)c3c4ccccc4n(C)c3c2=O)cc1	2%
CCNc1ncnc2c1CN(C1CCCNC1)C(=O)CN2C (stereo not given)	2%
CCn1ccc2c(CN3CCC4(CCCN(CCOC)C4=O)C3)cccc21 (stereo not given)	-14%
COc1c[nH]c(CN2CCCC(CCc3ccccc3C(F)(F)F)C2)cc1=O (stereo not given)	8.9µM*
O=C(c1ccc(CN2C(=O)NC3(CCS(=O)(=O)CC3)C2=O)cc1)N1CCSCC1	-2%
CN1C(=O)C2(CCN(C(=O)c3ccnn3C)CC2)c2ccccc21	46%
COc1cccc(C(=O)NCc2nnc3cc(-c4nc(C)no4)ccn23)c1	i
O=C1NCCOCCCN(C(=O)NC2CCCCC2)[C@H]2CCCC[C@@H]12	28%
COC1C(=O)N(CC2CC2)C12CCN(C(=O)Cc1c[nH]c3ccccc13)CC2 (stereo not given)	-24%
O=C(NCc1ccncc1)C1CN(S(=O)(=O)c2cccc(Cl)c2)CC12CCOCC2 (stereo not given)	-18%
COc1cccc(C(=O)N2CCCN(c3cc(-c4ccc(Cl)cc4)[nH]n3)CC2)c1	4µM*
O=C1NCCCCCCN(Cc2ccncc2)[C@@H]2CN(Cc3ccccn3)CC[C@@H]12	i
CCCCN1C(=O)C(CC(=O)N(C)C)Sc2ncccc21 (stereo not given)	-2%
CCn1cc(S(=O)(=O)N2C[C@@H](C(=O)NC)[C@H](c3nc(C)no3)C2)cn1	14%
COc1ccc(NC(=O)N[C@H]2CCN3C(=O)[C@@H](Cc4ccc(Cl)cc4)NC(=O)[C@@H]3C2)cc1	i
COCC[C@]1(O)CCN(C(=O)c2ccc(Cl)cc2F)C[C@H]1C	-14%
CC1=C[C@@H](CN2CCOCC2)[C@H](C(C)C)C[C@H]1Cc1nnc(-c2ccccc2)o1	-1%[44.1 µM]

Compound activity (PubChem)
